# Measurements: PubChem BioAssay (EPA / NIEHS)
# Records with an inconclusive call do not appear. Calls of active or inactive are those of the source. The calls were made as follows, unless noted: active = hit-call score of the fitted dose curve at least 0.9, where 1 is the maximum; inconclusive = response in the unintended direction; inactive = score below 0.9.
# Biological target: THRA (gene 7067) (UniProt P10827)
# Assay: TOX21_TRA_COA_Agonist_Followup_ratio: Tox21 Thyroid Hormone Receptor alpha Agonism through Coactivator Recruitment Follow-Up Assay, Ratio (AID 2283948; active = hit-call score of the fitted dose curve at least 0.9, where 1 is the maximum; inactive = score below 0.9)
# Method in brief: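 Read-out is the 520/495 nm emission ratio (ex 340 nm), scaled between DMSO-only wells as 0% and T3 wells as 100%. It reflects fluorescein-SRC-2 peptide recruitment to GST-TRα LBD detected via terbium anti-GST antibody.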
# Sequence of THRA (gene 7067) (P10827 whole entry, looked up): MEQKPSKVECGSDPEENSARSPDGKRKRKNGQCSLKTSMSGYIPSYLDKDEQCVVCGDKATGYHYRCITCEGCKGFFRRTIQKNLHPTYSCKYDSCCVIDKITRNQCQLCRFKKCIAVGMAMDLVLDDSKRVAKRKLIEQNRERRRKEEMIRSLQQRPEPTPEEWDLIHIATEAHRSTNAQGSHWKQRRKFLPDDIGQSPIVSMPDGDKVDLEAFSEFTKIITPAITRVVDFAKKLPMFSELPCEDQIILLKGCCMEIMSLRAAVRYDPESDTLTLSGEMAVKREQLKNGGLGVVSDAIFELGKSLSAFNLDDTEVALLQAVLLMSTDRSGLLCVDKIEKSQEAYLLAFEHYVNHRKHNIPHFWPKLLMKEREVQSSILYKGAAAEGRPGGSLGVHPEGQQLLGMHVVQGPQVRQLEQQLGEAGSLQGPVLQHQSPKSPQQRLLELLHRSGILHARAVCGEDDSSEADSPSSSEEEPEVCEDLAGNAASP
Structure (SMILES),AC50,outcome
NC(CO)(CO)CO,40.6 µM (active),–
C[Si](C)O[Si](C)(C)O[Si](C)(C)O[Si](C)C,–,inactive
CCCCCCC(O)CO (configuration not stated),–,inactive

# Biological target: THRA (gene 7067) (UniProt P10827)
# Assay: TOX21_TRA_COA_Antagonist_Followup_ratio: Tox21 Thyroid Hormone Receptor alpha Antagonism through Coactivator Recruitment Follow-Up Assay, Ratio (AID 2283953)
# Method in brief: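 We measured antagonism of T3-type coactivator recruitment using a TR-FRET ratio (emission 520 and 495 nm) between a Tb-labelled anti-GST antibody on TRα LBD (2.5 nM) and SRC-2 peptide (200 nM). Activity was scaled between DMSO and T3 wells.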
row,Structure (SMILES),outcome
1,Cc1oncc1C(=O)Nc1ccc(C(F)(F)F)cc1,inactive
2,Oc1ccc(Cl)cc1Cc1cc(Cl)ccc1O,inactive
3,COCc1c(C(C)C)nc(C(C)C)c(/C=C/[C@@H](O)C[C@@H](O)CC(=O)O)c1-c1ccc(F)cc1,inactive
4,c1cc(N(CC2CO2)CC2CO2)ccc1OCC1CO1 (configuration not stated),inactive

# Biological target: THRB (gene 7068) (UniProt P10828)
# Assay: TOX21_TRB_BLA_Antagonist_Followup_ratio: Tox21 Thyroid Hormone Receptor beta Antagonism Beta-lactamase (BLA) Follow-Up Assay, Ratio (AID 2283958)
# Method in brief: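 Read-out: blue/green (460:530 nm) ratio of cleaved to uncleaved CCF4-AM after 2 h at room temperature, fitted against DMSO baseline. HEK293T UAS-bla cells carrying GAL4-human TRβ LBD were exposed 18 h, 37C/5% CO2.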
# Sequence of THRB (gene 7068) (P10828 whole entry, looked up): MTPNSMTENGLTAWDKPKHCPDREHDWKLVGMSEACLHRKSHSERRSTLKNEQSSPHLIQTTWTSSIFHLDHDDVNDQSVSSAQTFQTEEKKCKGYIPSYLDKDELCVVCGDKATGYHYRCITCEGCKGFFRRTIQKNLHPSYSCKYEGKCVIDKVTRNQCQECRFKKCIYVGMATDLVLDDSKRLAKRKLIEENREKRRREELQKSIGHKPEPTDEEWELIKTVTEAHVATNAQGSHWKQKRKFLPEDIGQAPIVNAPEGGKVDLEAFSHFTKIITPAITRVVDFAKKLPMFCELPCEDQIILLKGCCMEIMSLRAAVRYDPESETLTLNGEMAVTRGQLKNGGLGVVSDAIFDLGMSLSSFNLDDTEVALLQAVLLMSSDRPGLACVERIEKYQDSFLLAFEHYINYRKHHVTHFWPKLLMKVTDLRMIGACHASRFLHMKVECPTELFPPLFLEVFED
Structure (SMILES),outcome,AC50
N=c1ccn2c(n1)O[C@H]1[C@H](O)[C@@H](CO)O[C@H]12,inactive,–
COc1ccc(C(Cl)=C(c2ccc(OC)cc2)c2ccc(OC)cc2)cc1,inactive,–
Cc1oncc1C(=O)Nc1ccc(C(F)(F)F)cc1,inactive,–
Oc1ccc(Cl)cc1Cc1cc(Cl)ccc1O,–,38.3 µM (active)
COCc1c(C(C)C)nc(C(C)C)c(/C=C/[C@@H](O)C[C@@H](O)CC(=O)O)c1-c1ccc(F)cc1,inactive,–
c1cc(N(CC2CO2)CC2CO2)ccc1OCC1CO1 (configuration not stated),inactive,–

# Test system: not listed separately
# Assay: TOX21_TRB_BLA_Antagonist_Followup_viability: Viability Assessment in the Tox21 Thyroid Hormone Receptor beta Antagonism Beta-lactamase (BLA) Follow-Up Assay (AID 2283961)
# Method in brief: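 HEK293T cells stably expressing GAL4-DBD/human TRβ-LBD with UAS-bla reporter, 3,000 cells/well in phenol red-free DMEM, 2% charcoal-stripped FBS. Compounds at 11 concentrations in triplicate, 18 h at 37C/5% CO2; viability by CellTiter-Glo luminescence after 30 min at room temperature.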
Structure (SMILES),outcome,AC50
N=c1ccn2c(n1)O[C@H]1[C@H](O)[C@@H](CO)O[C@H]12,inactive,–
COc1ccc(C(Cl)=C(c2ccc(OC)cc2)c2ccc(OC)cc2)cc1,inactive,–
Cc1oncc1C(=O)Nc1ccc(C(F)(F)F)cc1,inactive,–
Oc1ccc(Cl)cc1Cc1cc(Cl)ccc1O,–,23.5 µM (active)
COCc1c(C(C)C)nc(C(C)C)c(/C=C/[C@@H](O)C[C@@H](O)CC(=O)O)c1-c1ccc(F)cc1,inactive,–
c1cc(N(CC2CO2)CC2CO2)ccc1OCC1CO1 (configuration not stated),inactive,–

# Biological target: THRB (gene 7068) (UniProt P10828)
# Assay: TOX21_TRB_COA_Agonist_Followup_ratio: Tox21 Thyroid Hormone Receptor beta Agonism through Coactivator Recruitment Follow-Up Assay, Ratio (AID 2283963; active = hit-call score of the fitted dose curve at least 0.9, where 1 is the maximum; inactive = score below 0.9)
# Method in brief: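 Agonism is measured as coactivator recruitment in a purified-protein TR-FRET format, using GST-TRβ LBD at 5.0 nM, fluorescein-SRC-2 peptide at 200 nM and Tb-labeled anti-GST antibody at 2 nM. Values are 520:495 nm ratios relative to DMSO (0%) and T3 (100%).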
row,Structure (SMILES),outcome
1,NC(CO)(CO)CO,inactive
2,C[Si](C)O[Si](C)(C)O[Si](C)(C)O[Si](C)C,inactive
3,CCCCCCC(O)CO (configuration not stated),inactive

# Biological target: THRB (gene 7068) (UniProt P10828)
# Assay: TOX21_TRB_COA_Antagonist_Followup_ratio: Tox21 Thyroid Hormone Receptor beta Antagonism through Coactivator Recruitment Follow-Up Assay, Ratio (AID 2283967)
# From the text: TOX21_TRb_COA_Antagonist_Followup is a secondary assay for specificity for the TOX21_TR_GH3_LUC_Agonist assay. The LanthaScreen TR-FRET TR coactivator assay kits were used to determine TR activity in a cell-free functional assay. A time-resolved fluorescence resonance energy transfer (TR-FRET) signal was indicative of coactivator (SRC-2) recruitment.TOX21_TRB_COA_Antagonist_Followup_ratio is assay component calculated in the TOX21_TRB_COA_Antagonist_Followup assay. The TR-FRET ratio of acceptor emission (ch2) to donor emission (ch1) is indicative of the resonance energy transfer to the fluorescein tag on the coactivator peptide following recruitment to the receptor.Data from the assay component TOX21_TRB_COA_Antagonist_Followup_ratio was analyzed into 1 assay endpoint. This assay endpoint, TOX21_TRB_COA_Antagonist_Followup_ratio, was analyzed in the positive analysis fitting direction relative to DMSO as the negative control and baseline of activity. Using a type of inducible reporter, loss-of-signal activity can be used to understand changes in the reporter gene as they relate to the gene THRB. Furthermore, this assay endpoint can be referred to as a primary readout, because this assay has produced multiple assay endpoints and this ratio serves a reporter gene function to understand target activity. To generalize the intended target to other relatable targets, this assay endpoint is annotated to the nuclear receptor intended target family, where the subfamily is non-steroidal.
# Cell Media Required: Growth (90% DMEM/F-12, 10% Fetal Bovine Calf Serum, 100U/ml Penicillin, 100 ug/ml Streptomycin), Assay (10ng/mL sodium selenite, 10 ug/mL humanapo-transferrin, 10 uM ethanolamine, 10 ug/mL insulin, 500 ug/mL bovine serum albumin (BSA))Assay Protocol: 4 uL mixture of the receptor LBDs expressed as glutathione S-transferase (GST) fusion proteins (2.5 nM for TRa and 5.0 nM for TRb) and BSA (0.10%; Sigma-Aldrich) were incubated with 23 nL of control or test compound. A time-resolved fluorescence resonance energy transfer(TR-FRET) signal was indicative of coactivator recruitment using a 2 uL mixture of fluoresce in-labeled SRC-2 peptide (200 nM) and terbium-labeled anti-GST antibody (2nM), which transferred resonance energy to the fluorescein tag on the coactivator peptide following recruitment to the receptor. Fluorescence emission ratios (520:495 nm) were collected by an Envision plate reader (excitation at 340 nm and emissions at 495 and 520 nm), and the measured values were normalized to 0% activity using DMSO-only wells and 100 activity using T3 control wells.
Structure (SMILES),outcome,AC50
N=c1ccn2c(n1)O[C@H]1[C@H](O)[C@@H](CO)O[C@H]12,inactive,–
Cc1oncc1C(=O)Nc1ccc(C(F)(F)F)cc1,inactive,–
Oc1ccc(Cl)cc1Cc1cc(Cl)ccc1O,–,38.3 µM (active)
COCc1c(C(C)C)nc(C(C)C)c(/C=C/[C@@H](O)C[C@@H](O)CC(=O)O)c1-c1ccc(F)cc1,inactive,–
c1cc(N(CC2CO2)CC2CO2)ccc1OCC1CO1 (configuration not stated),inactive,–
